Laboratory results taken from PubChem BioAssay AID1942 (Johns Hopkins Ion Channel Center, 2009).
The campaign covered roughly 2,400 compounds. About 580 (24%) were called active. The list is a sample of the results. A number with no mark means an inactive call.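 How the source made its calls: active means activity change at or above the mean plus 3 SD of buffer wells without dofetilide, per plate; inactive means the rest.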

Target: Potassium voltage-gated channel subfamily KQT member 2 (Rattus norvegicus) (UniProt O88943)
Assay: KCNQ2 potentiation in CHO cells – cell-based, FluxOR thallium flux, counter-screen for hERG block protector project, confirmation (AID 1942);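 further: normalized value minus buffer-control mean plus three SD of buffer wells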
Conditions: FluxOR thallium flux fluorescence, at 10 µM, hits give high values

Sequence of Potassium voltage-gated channel subfamily KQT member 2 (Rattus norvegicus) (O88943 whole entry, looked up): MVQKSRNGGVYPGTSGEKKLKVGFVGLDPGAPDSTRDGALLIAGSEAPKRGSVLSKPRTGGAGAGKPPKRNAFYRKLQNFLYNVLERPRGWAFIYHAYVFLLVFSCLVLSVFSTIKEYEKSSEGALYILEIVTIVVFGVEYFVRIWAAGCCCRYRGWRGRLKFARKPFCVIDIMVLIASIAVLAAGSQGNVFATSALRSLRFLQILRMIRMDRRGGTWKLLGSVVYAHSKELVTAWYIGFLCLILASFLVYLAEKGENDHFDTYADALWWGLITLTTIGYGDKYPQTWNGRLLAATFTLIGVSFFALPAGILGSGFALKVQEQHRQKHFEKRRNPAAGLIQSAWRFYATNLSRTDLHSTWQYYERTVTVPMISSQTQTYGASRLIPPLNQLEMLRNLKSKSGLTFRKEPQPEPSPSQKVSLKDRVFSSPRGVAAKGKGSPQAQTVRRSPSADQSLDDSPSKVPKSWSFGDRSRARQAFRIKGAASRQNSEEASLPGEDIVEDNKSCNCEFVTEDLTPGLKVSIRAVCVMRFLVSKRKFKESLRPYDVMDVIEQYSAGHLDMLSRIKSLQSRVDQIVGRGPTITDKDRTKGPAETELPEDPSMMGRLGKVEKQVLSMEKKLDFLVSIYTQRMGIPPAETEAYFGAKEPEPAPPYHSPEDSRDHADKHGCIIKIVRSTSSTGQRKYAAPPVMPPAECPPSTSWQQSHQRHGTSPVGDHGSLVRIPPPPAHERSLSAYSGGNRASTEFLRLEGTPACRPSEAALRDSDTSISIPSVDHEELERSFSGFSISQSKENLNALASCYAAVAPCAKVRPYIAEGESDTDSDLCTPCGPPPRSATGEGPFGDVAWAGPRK

Compound | activity change, less the hit threshold
CN(C(=O)c1ccc(Cl)c(S(=O)(=O)N2CCOCC2)c1)c1ccccc1C(=O)O | -1.7%
Cc1nn(-c2ccc(Cl)cc2)c2sc(C(=O)c3c(N)n(C)c(=O)n(C)c3=O)cc12 | -14.1%
Cc1csc(NC(=O)c2cc3c(s2)CCCC3)n1 | 17.9% (active)
CCOC(=O)c1c(C=O)c(C)n(Cc2ccccc2)c1C | -14.5%
CCc1nnc(NC(=O)CCC(=O)N2CCN(C3CCCCC3)CC2)s1 | -21.4%
O=C(Cn1nc(-c2ccccc2)c2ccccc2c1=O)Nc1ccc(O)cc1 | -25.7%
Cc1ccccc1NC(=O)CN1C(=O)S/C(=C\c2ccc(-c3cc(C(=O)O)ccc3C)o2)C1=O | -10.8%
CSc1ccccc1NC(=S)NCc1ccc(Cl)cc1 | -17.2%
Cn1ncc2c(NNC(=O)Cc3ccccc3)ncnc21 | -14.4%
CCN(CC)c1ccc(/C=c2\sc3nnc(-c4ccccc4Cl)n3c2=O)cc1 | -31.7%
Cc1csc(NC(=S)NC(=O)c2ccccc2)n1 | 7.2% (active)
Cc1ccc(O)c(C(=O)CC(=O)c2ccc(Cl)cc2)c1 | -16.6%
COc1ccc(CN(C)C(=O)c2cccc(NS(=O)(=O)c3ccccc3)c2)cc1F | -13.5%
Cc1cccc(C(=O)NC(=S)NNC(=O)COc2c(C)cccc2C)c1 | -27.8%
Cc1cccc(/N=C/c2sc3ccccc3c2O)n1 | -11.6%
COC(=O)c1c(NS(=O)(=O)c2ccc3ccccc3c2)sc2c1CCCC2 | -15.5%
CCCN(CCC)C(=S)NC(=O)c1ccc(Cl)cc1Cl | 55% (active)
COc1cccc(C(=O)NNC(=O)C(=O)Nc2cccc(Cl)c2C)c1 | 54.1% (active)
COc1ccccc1-n1cnc2sc(C)c(C)c2c1=O | -17.7%
Cc1cc(C)n2nc(SCC(=O)NC3CCCCC3C)nc2n1 (stereo not given) | -30.3%
CCOC(=O)C1CCN(C(=O)CCS(=O)(=O)c2ccc3c(c2)CCN3C(=O)CC)CC1 | -16.7%
Cc1nnc(C)n1/N=C/c1cc(Br)cc(Br)c1O | 17.8% (active)
Cc1ccc(C)c(NC(=S)c2nc3ccccc3s2)c1 | -7.6%
CCOC(=O)c1c(-c2ccccc2)csc1NC(=S)NC | 19% (active)
CC(=O)c1ccc2c(c1)OCCOCCOCCO2 | -20.1%

Compound | activity change, less the hit threshold
O=C(N/N=C/c1ccccn1)c1sc2ccccc2c1Cl | 27.4% (active)
C=CCn1c(O)c(N=NC(=S)Nc2ccc(OC)cc2)c2ccccc21 | 25% (active)
O=C(Nc1nc2c(Br)cc(Br)cc2c(=O)s1)C1CCC1 | 9.5% (active)
O=C1NC(=S)/C(=C\c2ccc(-c3ccccc3Cl)o2)S1 | -18.7%
Oc1ccc(Cl)cc1C1=NNC(c2cccs2)C1 (stereo not given) | 9.1% (active)
CC(=O)c1c(N)[nH]c(-c2ccccc2)nc1=S | -0.2%
Cc1nn(-c2ccc(Cl)nn2)c(=O)c2ccccc12 | -19.3%
Oc1ccc(N=Nc2ccccc2-c2nn[nH]n2)c(O)c1 | -0.7%
O=C(O)c1ccc2c3n(nc2c1)-c1ccc(Cl)cc1CO3 | -11.6%
O=C(COc1cccc(-n2cnnn2)c1)Nc1ccc([N+](=O)[O-])cc1 | -13.3%
Cc1ccc(-n2ccc(=O)c(C(=O)Nc3ccc(S(=O)(=O)Nc4nccs4)cc3)n2)cc1 | -13.6%
O=C(CSc1nnc(NC(=O)c2ccc(S(=O)(=O)N3CCOCC3)cc2)s1)Nc1ccccc1C(F)(F)F | -15.6%
CCOc1cccc(/C=N/NC(=O)c2ccc3c(c2)OCCO3)c1O | -18.5%
Cn1nc(C(F)(F)F)c(-c2ccc(Br)cc2)c1NC(=O)c1cccnc1 | -21.4%
COc1ccc(-c2csc(NC(=S)NC(=O)c3ccc4ccccc4c3)n2)cc1OC | -11.9%
C=CCNC(=O)CC(=O)N/N=C/c1cccs1 | -10.2%
COc1ccc(C(=O)NNC(=O)C(=O)Nc2ccc(C)cc2)cc1 | 22.4% (active)
CC(C)(C)NC(=O)C(=O)NNC(=O)c1cccc(Br)c1 | 16.4% (active)
Cc1ccc(OCCC(=O)OC(C)C(=O)Nc2ccc(Cl)cn2)cc1 (stereo not given) | -8.9%
CC(=O)N1CCCc2cc(S(=O)(=O)NCc3ccc(C)cc3)ccc21 | -9.9%
O=c1c2cc(Cl)ccc2[nH]c(=S)n1Cc1cccs1 | -11.7%
C=CCN(CC=C)C(=S)NC(=O)c1ccc([N+](=O)[O-])cc1 | 48.5% (active)
COc1ccc(C)cc1S(=O)(=O)NC1CCCCC1 | -6.4%
CN(Cc1ccsc1)C(=O)CCc1nnc(Cc2c[nH]c3ccccc23)o1 | -10.9%
COC(=O)c1sccc1NC(=O)CSc1ccccc1NS(=O)(=O)c1cc(Cl)ccc1Cl | -17%
